This is part of a sample that, as a whole, favours compounds with a hit. Of some 79,000 tested, about 15% had one in any assay. Values without a mark were called inactive. Active and inactive are the calls of the source. Rule as the data show it: active = growth inhibition above about 70%; inactive = the rest.
Key:
[1] = NCI Yeast Anticancer Drug Screen. Data for the rad50 strain (AID 155);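 also: 0% = growth of vehicle-only cultures of the same strain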; details: S. cerevisiae rad50 strain growth inhibition; at 50.0 µM; active compounds read high
Method in brief: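 Yeast carrying a defined DNA repair defect were exposed to test compounds, and growth was compared with vehicle-treated controls to give percent inhibition.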

[2] = NCI Yeast Anticancer Drug Screen. Data for the mec2-1 strain (AID 157); details: S. cerevisiae mec2-1 strain, at 50.0 µM, active compounds read high
Method in brief: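 Mutant yeast (mec2-1) grown with compound; growth inhibition relative to vehicle control reported.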

[3] = NCI Yeast Anticancer Drug Screen. Data for the sgs1 mgt1 strain (AID 161);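 also: 0% = growth of cultures given vehicle only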; details: S. cerevisiae sgs1 mgt1 strain, at 50.0 µM, active compounds read high
Method in brief: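 Growth of a repair-deficient yeast mutant was monitored after compound treatment and expressed as inhibition relative to vehicle-treated cultures.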

[4] = NCI Yeast Anticancer Drug Screen. Data for the cln2 rad14 strain (AID 165);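 also: 0% = growth equal to vehicle treated cultures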; details: S. cerevisiae cln2 rad14 strain, at 50.0 µM, active compounds read high
Method in brief: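 Readout is yeast growth inhibition versus vehicle-treated controls, using a strain with cln2 and rad14 alterations exposed to compound.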

[5] = NCI Yeast Anticancer Drug Screen. Data for the bub3 strain (AID 167); details: S. cerevisiae bub3 mutant strain, at 50.0 µM, active compounds read high
Method in brief: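 Compounds were applied to a genetically altered yeast strain carrying a cell-cycle control defect. Growth inhibition was scored against vehicle-treated controls.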

[6] = NCI Yeast Anticancer Drug Screen. Data for the mlh1 rad18 strain (AID 175); details: S. cerevisiae mlh1 rad18 strain growth inhibition; at 50.0 µM; active compounds read high
Method in brief: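 Genetically defined yeast (DNA repair-deficient) exposed to compounds; growth inhibition determined relative to vehicle.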

| Structure (SMILES) | growth inhibition [1] [%] | growth inhibition [2] [%] | growth inhibition [3] [%] | growth inhibition [4] | growth inhibition [5] | growth inhibition [6] [%] |
| --- | --- | --- | --- | --- | --- | --- |
| CCc1ncc(C)[nH]1 | 0.55 | -13.8 | -6.35 | -0.15% | -12.1% | -8.8 |
| O=c1[nH]c2nc3ccccc3c(=O)n2/c1=C/c1ccco1 | 30.2 | 16.8 | 5.5 | 20.2% | 23.1% | 3.95 |
| CC1(C)CC(=O)C(CC2=C(N)CC(C)(C)CC2=O)=C(N)C1 | 1.8 | 5.8 | 9.9 | -13.3% | 10.6% | 31.7 |
| CCOC(=O)/C=C1\CONC(c2ccc(OC)cc2)=N1 | -9.1 | -5.3 | -12.4 | -19.2% | 3.4% | 2 |
| O=C(COC(=O)c1ccccc1Br)c1ccc(-c2ccccc2)cc1 | 33.6 | 20.8 | 31.6 | 31.4% | 0.7% | 23.2 |
| CC(=O)O[C@]1(C(C)=O)CC[C@H]2[C@@H]3C[C@H](C)C4=CC(=O)C=C[C@]4(C)[C@@]3(F)[C@@H](O)C[C@@]21C | 3.25 | -35.4 | -10.9 | -15.4% | -16.9% | 20.8 |
| NC(=S)NNC(=O)c1ccccc1 | -16.7 | -10.6 | -2.25 | 9.65% | 6.75% | -2.55 |
| CC(C)N(C(=O)c1cccc(C(=O)N(C(C)C)C(C)C)c1)C(C)C | 12.7 | 2.45 | 0.25 | 11.3% | 16.9% | 33.4 |
| COC(C(=O)CN(C)C)(c1ccccc1)c1ccccc1 | 4 | -11.1 | -1.85 | 6.45% | -26.8% | 23.5 |
| CC(=O)c1ccc(O)c(CN(C2CCCCC2)C2CCCCC2)c1O | -2.9 | -10.3 | -36.1 | 12.4% | -18% | 4.5 |
| O=c1[nH]c2ccc([N+](=O)[O-])cc2nc1/C=C(\O)c1ccccc1 | -9.85 | 14.3 | -24.4 | -31.1% | 3.75% | -46.5 |
| CN1CCN(CCSC(=O)C(O)(c2ccccc2)C2CCCC2)CC1 (stereo not drawn) | 17.1 | 16.6 | 7.35 | -17.2% | 4.6% | 24.8 |
| O=C(NC1CCCCC1)NC12CC3CC(CC(F)(C3)C1)C2 | -9.9 | -12.8 | -7.55 | 5.65% | -12.1% | 6.7 |
| C=CCNC(=O)N(CCCC(NC(C)=O)C(=O)NCc1ccccc1)Cc1ccccc1 (stereo not drawn) | 2.5 | -2.85 | -8.85 | 26.4% | -5.25% | -10.2 |
| CC1=CC(C)(C)Nc2ccccc21 | -0.25 | -5.6 | -8.95 | -3.95% | 6.95% | 8.45 |
| Nc1ccnc(SCCCCc2ccccc2)n1 | 15.6 | 64.4 | 59 | -6.15% | 74% (active) | 64 |
| COC1OC(COC(=O)c2ccc([N+](=O)[O-])cc2)C(SC#N)C1O (stereo not drawn) | 27.4 | 2.05 | 26.2 | -18.3% | -10.6% | 33.2 |
| C/C(C/C(C)=N/C(N)=S)=N\C(N)=S | -37.5 | -23.1 | -15.8 | -12.4% | 0.15% | -13.5 |
| NC(=O)Cc1ccncc1 | 5.95 | -2.85 | -3.95 | -9.9% | -2.7% | 1.55 |

| Structure (SMILES) | growth inhibition [1] [%] | growth inhibition [2] [%] | growth inhibition [3] [%] | growth inhibition [4] | growth inhibition [5] | growth inhibition [6] [%] |
| --- | --- | --- | --- | --- | --- | --- |
| O=C(/C=C/c1cccs1)c1ccc([N+](=O)[O-])cc1 | -59 | -58.7 | -27.6 | -6.3% | -23.1% | -21.6 |
| O=C1c2ccccc2C(=O)N1c1cccc([N+](=O)[O-])c1 | 0.5 | 15.9 | 16.4 | -44.6% | 26.4% | 7.05 |
| CCOC1=C2C(C)(CCC3[C@@]4(C)C=CC(=O)C(C)(C)C4CC(O)[C@@]23C)C(c2ccoc2)C1=O (stereo partly drawn) | 54 | 31 | 45.5 | 45.3% | 20.1% | 30.8 |
| CCCCCCCCCC1OCCCO1 | -14.3 | 0.15 | 12.2 | -0.1% | -4.5% | -16.3 |
| O=C(O)CCCCCCCCCC(=O)O | -15.1 | -17.5 | 0 | -24.9% | -7.7% | 9.05 |
| CC1OC(=O)C(O)=C1O (stereo not drawn) | -5.15 | -10.6 | -5.75 | 8.75% | 8.85% | -20.6 |
| Nc1c(F)c(F)cc(F)c1[N+](=O)[O-] | 2.6 | -2.7 | 2.55 | 7.6% | 9.6% | 4.35 |
| Nc1c(N=Nc2ccccc2)cc(S(=O)(=O)O)c2ccccc12 | 2.8 | -23.4 | -1.65 | 6.65% | 3.2% | -2.1 |
| CC(C)/C(=N\N=C(\c1ccccc1)C(C)C)c1ccccc1 | -2.6 | 25.5 | 3 | -7.7% | 16.3% | 18.1 |
| CC(=O)CC(C)(C)NC(=S)NCCO | 1.2 | -26.5 | 2 | -29.4% | -8.85% | -13.4 |
| CCOCCOC(=O)CCC1CCCCC1 | 29.8 | 16.5 | 9.1 | 11.2% | 19% | 29.6 |
| COc1cc2cc(OC)c3cc4c(cc3c2c(OC)c1OC)OCO4 | 12.2 | 11.1 | 19.2 | 7.3% | 6.6% | 5.65 |
| Clc1ccc(-c2csc3nc(-c4cccs4)nn23)cc1 | -0.05 | -16.6 | 16.6 | 1.65% | -6.95% | -5.3 |
| C/C(N=NC(=S)N1CCCCC1)=C1\C=CC=CN1O | 10.8 | -6.8 | 53.8 | 97.8% (active) | 43.2% | 22.1 |
| CCCN(CCC)S(=O)(=O)c1ccc(NC(=O)OC2CCCCC2)cc1 | 37.1 | 2.25 | 23.6 | 13.1% | -4.7% | 17.9 |
| CCOc1ccc(C2=NNC(=O)CC2)cc1 | 26 | -8.55 | -9.15 | 14.3% | 13.9% | 17.6 |
| CC(CC(C(=O)N(C)C)(c1ccccc1)c1ccccc1)[N+](C)(C)[O-] (stereo not drawn) | 5.5 | 17.4 | 0.1 | 11.9% | 13.3% | 3.8 |
| N/C(CC/C(N)=N\O)=N\O | -1.95 | -15.8 | -11.2 | -4.9% | 1.1% | -1.7 |
| CC(=O)Nc1cnc2c(nc3cc(C)ccn32)c1C | -5 | -9.1 | -19.9 | -9.55% | -0.7% | -10.2 |

— PubChem BioAssay (NCI)
